ChEMBL document CHEMBL4513216, “Probing the Open Global Health Chemical Diversity Library for Multistage-Active Starting Points for Next-Generation Antimalarials” (ACS Infect Dis, 2020)
The campaign covered roughly 65,000 compounds. About 2,100 (3.2%) showed an effect of 50% or more. The median lay at about -52%. This is one part of a sample in which strong results are shown more often than they occur.

test system: Plasmodium falciparum; assay: Screen against P. falciparum Asexual Blood Stage (ABS), at 5uM; format: functional, Dd2; settings: tested at 5 uM

Compound	INHIBITION
COc1cccc(CCC(=O)N2CCCCC2Cn2cccn2)c1 (configuration not stated)	-136%
Cc1ccc(NC(=O)CC2Cn3ncnc3NC2=O)cc1C (configuration not stated)	-65.7%
COCCC(=O)N1CC2(CCN(Cc3ccccc3Cl)CC2)C1	0.294%
CCC1=N[C@@]2(CC[C@@H]3CN(Cc4ccccc4F)C[C@@H]32)C(=O)N1CC	39.8%
Cc1csc(NC(=O)c2cnc(C3CCCN(C)C3)cn2)n1 (configuration not stated)	-212%
Cc1ccc(CN2CCn3c(CNS(C)(=O)=O)nnc3C2)s1	-30.1%
CCN(CC)CCNC(=O)c1cc(C(C)C)nc(N2CCCC2)n1	-32.6%
Cc1nc(CN2CCN(C(=O)C(C(C)C)n3cncn3)CC2)cs1 (configuration not stated)	-61.1%
CC(C)CN1C[C@@H]2CN(S(=O)(=O)c3cccs3)C[C@@H]2C1=O	-43.6%
c1ccc2c(c1)CCN(c1nc(-c3ccncc3)nc3c1CCNC3)C2	61.6%
Cc1cccc(CN2Cc3ccnn3CC(COCC3CC3)C2)n1 (configuration not stated)	-11.3%
Cc1ccc(C(F)(F)F)cc1C(=O)N[C@H]1CN(CCO)C[C@@H]1C1CC1	63.9%
CC[C@@H](C)[C@@H](N)C(=O)Nc1cccc(-c2cnc(N(C)C)nc2)c1	-60.2%
CN(CCCc1cc(-c2ccc(F)cc2)n(C)n1)CC(=O)NC(N)=O	-152%
Cn1cnc2c1CCN(CC(O)c1ccc3c(c1)OCCO3)C2 (configuration not stated)	-106%
COC[C@@]12CCC[C@@H]1CN(C(=O)CN(C)C)C2	-1.68%
CC(c1ccc(F)cc1F)N1CCN(CCC(=O)O)CC1 (configuration not stated)	-11.3%
COc1ccc(F)cc1-c1ccccc1CC1CNCCNC1=O (configuration not stated)	51.7%
Cn1cc(CN(Cc2ccccn2)Cc2ccccc2Cl)cn1	-31.1%
CN1CCC2(CCN(S(=O)(=O)c3ccc(-c4cnco4)s3)CC2)C1	68.4%
COc1ncccc1CNCc1c(C(C)C)nn(C)c1Cl	51.7%
O=C(CN1CCCC1Cn1cncn1)Nc1ccc(Cl)cn1 (configuration not stated)	-112%

Compound	INHIBITION
Cc1cc2n(n1)CC(CNCc1ccc(OCC3CC3)nc1)CN2 (configuration not stated)	-101%
Nc1nnnn1NCc1ccccc1C(F)(F)F	-13.1%
COC1CCN(C(=O)CCn2cccn2)CC1	53.1%
N#Cc1cnc(NCCCN2C(=O)COc3ccccc32)c(Cl)c1	-73.7%
O=C(Nc1cccc(N2CCOCC2)c1)N[C@H](CO)c1ccccc1	-104%
CC(C)c1noc(CN2CCC(c3nc4cc(Cl)ccc4o3)CC2)n1	-72.4%
c1coc(-c2nc(CN3CCCC(Cn4cncn4)C3)cs2)c1 (configuration not stated)	-19.5%
CCn1c(CN2CCN(CCO)CC2)nc2c(F)cccc21	10.6%
CO[C@H]1CCN(Cc2nccs2)C[C@@H]1Cc1ccccc1	-25.6%
Cc1csc(C(=O)N2CC(S(=O)(=O)C3CCCCC3)C2)c1	-52%
CC(C)N1CCC2(C=C(C(=O)N(C)C)c3ccccc32)CC1	-3.5%
NCC1Cc2cc(-c3cncc(C(=O)N4CCCCC4)n3)cc(F)c2O1 (configuration not stated)	51.3%
CN(C)c1ccc(C(=O)N2CCCC(n3cccn3)C2)cn1 (configuration not stated)	-240%
COc1ccccc1C1CNCCN1C(C)=O (configuration not stated)	-43.1%
CSc1nccc(N2CCC(NCc3ccc4c(c3)OCO4)CC2)n1	51.4%
N#Cc1ccc(NCCCN2C(=O)COc3ccccc32)nc1	-30.6%
CN(C)CC1(O)CCN(S(=O)(=O)c2cccc(F)c2)C1 (configuration not stated)	66.7%
c1cncc(COCC2CC[C@H]3[C@H](CCN3CC3CCOCC3)O2)c1 (some centres not stated)	-5.45%
CCOc1ccc(NC(C)=O)cc1S(=O)(=O)Nc1cc(C)on1	-90.8%
CN1CCc2nc(C3CCCCN3Cc3ccccc3Cl)ncc2C1 (configuration not stated)	-32.4%
O=S(=O)(c1ccc(-c2cnco2)cc1)N1CCCC2(CCNCC2)CC1	8.22%
Cc1cc(=O)n2nc(Oc3cccc(C(N)=O)c3)sc2n1	-166%

Compound	INHIBITION
Cc1cc(C[C@@H]2CCC[C@H]2NCc2cc(F)ccc2F)on1	20.7%
COc1ccc(C)cc1C(=O)NC(CC(=O)O)c1cccs1 (configuration not stated)	-134%
COCCn1c2c(ccc1=O)CC(NCc1cnn(C)c1)CC2 (configuration not stated)	-23.6%
c1ccc(CN2CCC3(CC2)CN(c2ccccn2)CCO3)nc1	-67.1%
CC(c1cccs1)N(C)Cc1cnc(-c2ccccn2)nc1 (configuration not stated)	-132%
CC(C)NC(=O)Nc1ccc(CNCc2ccc(OC(F)F)cc2)cc1	-97.1%
CCc1nc(C)c(C(=O)NCCNC(=O)c2cccs2)s1	-96.9%
Cc1noc(CN(C)CC2CCCN(CCc3ccc(Cl)cc3)C2)n1 (configuration not stated)	-72.6%
Fc1ccc(CN2C[C@@H]3OCCN(CCN4CCCC4)[C@@H]3C2)cc1	-70.3%
CC(=O)N1CCc2nc(N3CCCC3)nc(C)c2C1	53.8%
c1ccc2c(c1)cnn2CCCNC1CCOC2(CCOCC2)C1 (configuration not stated)	68.9%
Cn1cc(NC(=O)N2CCC(c3ccccc3)CC2)ccc1=O	-187%
CC(C)NC(=O)NCC1(COc2cnccn2)C[C@@H](O)[C@@H](O)C1 (some centres not stated)	-54.9%
Cc1ccc(CNCC2Cn3nnc(-c4cnn(C)c4)c3CO2)o1 (configuration not stated)	-32.4%
Fc1ccc(-c2cnc(CN3CCn4c(nnc4C4CC4)C3)o2)cc1	53.1%
CN(C)C(=O)CC1CC2(CCNCC2)c2cc(F)ccc21 (configuration not stated)	-22.3%
Cc1nc(OCC(=O)N2CCCC2)cc(-n2cccn2)n1	-111%
Cc1nn(C)c(N2CCOCC2)c1CNCc1ccc(Cl)s1	53%
O=C(Nc1ccc(F)cc1)N1C[C@@H]2CC[C@H]1CN(Cc1cccnc1)C2	-74.3%
CCc1ccc(CN(C)C(=O)C(c2ccccc2F)N(C)C)nc1 (configuration not stated)	-0.644%
CC(C)Nc1nc(N2CCCC2)nc2c1CN(C(C)C)CC2	66.8%
COc1ccccc1OCCNCc1c(C(C)C)nn(C)c1N(C)C	60.1%

Compound	INHIBITION
O=C(CN1CCCC1Cn1cccn1)NCCC1=CCCCC1 (configuration not stated)	-61.8%
COc1c(CNCc2ccc(Cn3cccn3)cc2)c(C)nn1C	14.8%
Cc1ccc(-c2c(C(=O)NC3CCN(C)CC3)csc2C)cc1	61.9%
c1cc(N2CCSCC2)ccc1CNc1cncc2nnnn12	-119%
CC(C)CCN1C2(CCN(Cc3nccs3)C2)c2ccccc2S1(=O)=O (configuration not stated)	-17.8%
Cc1ccc(CN2C[C@@H]3COC[C@]3(COc3ccc(C#N)cn3)C2)o1	-45.3%
Cc1ccc(CN2CCN(c3nc4c(s3)c(C)nn4C)C(C)C2=O)cc1 (configuration not stated)	69.8%
NCC(=O)N1CCCC1c1nccnc1Nc1ncccn1 (configuration not stated)	-91.6%
CN(C)C(=O)CN1CCC(c2cncc(-c3cccc(Cl)c3)n2)CC1	-53.1%
Cc1ccc(C(=O)N2CCC(O)(CN3CCc4ccccc4C3)C2)s1 (configuration not stated)	-64.4%
Cc1cnc(N2CCC3(CC2)CC3CNC(=O)C2CCC2)nc1 (configuration not stated)	-57.8%
CN1CCCN(C(=O)NCc2ccccc2Cn2cncn2)CC1	-93.1%
O=C(c1ccncc1F)N1Cc2nc(CN3CCCCC3)oc2C1	-21.6%
CCS(=O)(=O)Nc1ccc2oc(C)c(C(=O)OC)c2c1	-54.7%
CCC[C@@H]1CN(C(=O)c2ccccc2-c2ncc[nH]2)C[C@H]1N(C)C	-80.9%
Cc1cnn(CC2CCCN2Cc2nnc(C3CC3)n2C)c1 (configuration not stated)	-100%
O=C1NC(c2cccnc2)=NC12CCN(CCCc1ccccc1)CC2	-84.2%
CO[C@H]1CCN(S(=O)(=O)c2cn(C)cn2)[C@H]1Cc1cccnc1	-8.09%
c1ccc(-c2nc3c(c(NCCc4c[nH]cn4)n2)CCNC3)cc1	51.1%
CC(C)c1cc(C(=O)NCCc2nc3c(s2)CCC3)n(C)n1	-63.4%
CCc1ccc(C2CC(=O)Nc3cc(OC)c(NS(C)(=O)=O)cc32)o1 (configuration not stated)	-121%
CC(C)c1ncc2c(n1)CN(CC(=O)Nc1ccncc1)CC2	-23.6%

Compound	INHIBITION
Cc1nc(-c2c(C)noc2C)cc(C2CCN(CC(=O)N(C)C)CC2)n1	-74%
Cc1cnc(CN(Cc2ccc(C#N)cc2F)C2CCN(C)C2)o1 (configuration not stated)	12.5%
Cc1c(C(C)NC(=O)N2CCN(C3CCCC3)CC2)cnn1C (configuration not stated)	-70.2%
Cc1ccc(-c2nc(CSCCC(=O)NC(N)=O)co2)c(C)c1	-115%
O=C(C1=CCCC1)N1CCO[C@H]2[C@@H](Oc3ccccn3)CC[C@@H]21	-51.5%
c1ccc(Cc2noc(CN3CCc4cncnc4C3)n2)cc1	-48.8%
CN(C(=O)Cn1nc(-c2ccccc2)ccc1=O)C1CCS(=O)(=O)C1 (configuration not stated)	-30.2%
CC(=O)Nc1ncc(S(=O)(=O)Nc2ccc3c(c2)OCCO3)s1	-316%
CCS(=O)(=O)N1CCc2c(cccc2NC(=O)NCCO)C1	-14.1%
Cc1cc(N(C)CCCn2cccn2)nc(N)n1	26.7%
CCN(CC)Cc1ccc(C(=O)NC2CCc3cc(Br)ccc32)o1 (configuration not stated)	47.7%
Cc1n[nH]cc1CNC1CCN(c2ccccc2)CC1	-20.1%
Cc1ccc(-c2nn(-c3cccc(F)c3)cc2CN(C)CCO)o1	50.5%
CCN(CC)CC1CN(Cc2ccc(C)s2)Cc2nccn2C1 (configuration not stated)	66.7%
CS(=O)(=O)N1Cc2ccccc2CC2(CCN(Cc3ccccc3)C2)C1 (configuration not stated)	9.04%
CC(C)c1nnc2ccc(N3CCCC(C(=O)Nc4nccs4)C3)nn12 (configuration not stated)	-58%
Cn1cc(CCC(=O)N2C[C@@H]3CC[C@H]2CN(Cc2ccccc2)C3)cn1	14.3%
Cc1cc(N(C)C)nc(N(C)Cc2csc(C)n2)n1	51.4%
Cc1ccoc1CNCc1nnc2n1CC(C(F)(F)F)CC2 (configuration not stated)	-13.5%
